# Screens (PubChem BioAssay)
# Shn3 3UTR inh = reduces Shn3 3'UTR luciferase signal in osteoblasts. Clone20 osteoblast Shn3 3'UTR firefly luciferase, 24 h. inhibition, % at 12.5 µM. hit rate 0.52% among 360,000;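 active = mean inhibition of at least 75% with every replicate also reaching 75%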;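 note: 0% = median of neutral control wells and 100% = pilot-screen positive control compound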
# LMP1 NFkB inh = inhibitors of Epstein-Barr LMP1-induced NF-kappaB reporter; LMP1-induced NF-kappaB luciferase reporter cells, luminescence; inhibition, % at 12.5 µM; hit rate 0.69% among 350,000; in the data active = inhibition above about 41%;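 note: 0% = neutral control wells and 100% = reference inhibitor control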
# TRPM1 prom inh = MITF TRPM1 promoter inhibition in SK-MEL-5 cells; SK-MEL-5 TRPM1 promoter luciferase, 24 h; inhibition, % at 12.5 µM; hit rate 0.83% among 330,000; AID 488899;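 active = mean inhibition across replicates of 60% or more, whatever share of single replicates reaches that level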
# Peg3 prom inh = reduces Peg3 promoter-driven luciferase expression in HeLa. hit rate 1.7% among 360,000. AID 588405. inhibition, % at 20 µM. HeLa PEG-Prom luciferase reporter, luminescence, overnight;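 active = inhibition of at least 50% at 20 µM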
# TROY signal inh = blocks TROY-dependent signaling in reporter cells | Q293 LMP1-TROYcd NF-kB luciferase reporter, 4 h | inhibition, % at 10 µM | hit rate 0.98% among 360,000 | AID 1347056;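 active = compounds whose plate-normalised and pattern-corrected inhibition of the luciferase reporter signal at the single screening dose is 50% or more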
# TWEAK-Fn14 inh = TWEAK-Fn14 signaling inhibition; TWEAK-stimulated Fn14 reporter cells, luciferase luminescence, 8 h; inhibition, % at 10 µM; hit rate 2% among 360,000; AID 1159606; in the data active = inhibition above about 50%
# The depositor's hits bear a star; . = no result shown. Shown are actives, neighbours in structure and some others; about 4.1% of the full set was active somewhere.
SMILES,Shn3 3UTR inh,LMP1 NFkB inh,TRPM1 prom inh,Peg3 prom inh,TROY signal inh,TWEAK-Fn14 inh
COc1ccc(OCC(=O)NNc2c3ccccc3nc3ccccc23)cc1,8,8,9,49,-5,57*
O=C(Nc1ccccc1)c1ccc(-c2ccccc2)s1,-50,-12,-86,-341,-27,-8
O=C1CCc2cc(OCCCCc3nnnn3C3CCCCC3)ccc2N1,31,73*,12,15,15,-42
COc1cc2cnc(C3=CCCCC3)cc2cc1OC,-42,9,-18,-68,-54,-32
Cc1cc(/C=C(\C#N)C(=O)Nc2ccccc2)c(C)n1-c1cccnc1,-17,-34,-55,-258,-21,-8
Cn1cc([N+](=O)[O-])c(C(=O)Nc2sc3c(c2C#N)CCC3)n1,95*,-8,68*,-41,-7,0
CC(C)(C)C1CCC(CN2C(Nc3ccccc3)=NC[C@@H]2Cc2ccccc2)CC1 (some centres not stated),-13,-12,95*,95*,18,-28
O=C(NNc1nc2ccc(F)cc2s1)c1cccc(F)c1,0,5,2,-56,-1,-7
CC(C)NC(=O)c1ccc2c3n(nc2c1)-c1ccccc1CO3,-19,24,13,-46,8,58*
CCN1/C(=C\c2ccc3cc(C)ccc3[n+]2CC)Sc2cc(C)c(C)cc21,89*,29,73*,38,45,64*
O=C(Nc1ccccc1O)C(c1ccccc1)c1ccccc1,79,17,4,21,25,64*
c1ccc(-c2noc(-c3ccno3)n2)nc1,-8,4,-12,-37,-36,0
O=C(Nc1cccc(S(=O)(=O)N2CCCCC2)c1)c1ccc2c(=O)n3c(nc2c1)CCCCC3,63,11,52,90*,55*,71*
Cc1cccc(NC(=S)NCC(C)CSc2ccc(Cl)cc2)c1 (configuration not stated),1,-3,0,30,52*,0
CN(C)CC(=O)c1c(N)n(Cc2ccccc2)c(=O)n(C)c1=O,4,-2,-8,18,-14,-23
COc1cccc(-c2nnc(-c3ccco3)o2)c1,-53,-10,-17,-174,-45,17
CN(C)CCNc1ncnc2c1cnn2-c1ccc(Cl)cc1,-47,-14,-63,-85,18,9
COC(=O)Cc1cc(=O)oc2cc(O)ccc12,-18,-9,-4,0,-14,12
CC(C)(C)c1cc(C(=O)N/N=C/c2cc3c(cc2Br)OCO3)n[nH]1,15,7,-22,-10,-48,-17
Cc1cc(OC(C)C(=O)N(Cc2ccco2)C2CCS(=O)(=O)C2)cc(C)c1Cl (configuration not stated),-22,-6,-5,11,8,-34
Cc1ccc(N=Nc2cc(C)ccc2O)c(C)c1,-64,-13,-49,-258,-47,-37
COc1ccc(Nc2ccnc3ccccc23)cc1,4,15,-3,-10,12,45
O=C(O)c1ccc(-c2ccc(/C=N/Nc3ccc([N+](=O)[O-])cc3)o2)cc1,-10,-8,-4,-100,-30,-18
CCOC(=O)c1nnc(-c2ccccc2)nc1Sc1ccccc1Cl,-3,16,15,51*,34,57*
COc1cc2ccnc(Cc3cccc(OC)c3OC)c2cc1OC,86*,20,10,15,1,10
SMILES,Shn3 3UTR inh,LMP1 NFkB inh,TRPM1 prom inh,Peg3 prom inh,TROY signal inh,TWEAK-Fn14 inh
C=C1C(=O)[C@]23C[C@H]1CCC2[C@]1(C)CCC[C@@](C)(C(=O)O)C1C[C@@H]3O (some centres not stated),89*,.,.,99*,59*,97*
CC(C)(C)c1ccc(-n2ncc3c2CCCC3NC(=O)CCN2CCCO2)cc1 (configuration not stated),54,3,14,-13,-6,14
CC1CN(c2cc(=O)n(-c3ccccc3)c(=O)[nH]2)CC(C)O1 (configuration not stated),-37,61*,6,7,-3,2
COc1ccc(-c2noc(CCC(=O)NCCc3cccc(C)c3)n2)cc1,4,-2,-7,-22,9,10
O=C(Nc1nc2ccccc2[nH]1)c1cc(F)cc(F)c1,-39,-6,-48,-365,-8,-6
O=C(Nc1cccc(S(=O)(=O)NC2=NCCC2)c1)C1CC(=O)N(c2ccc3c(c2)OCCO3)C1 (configuration not stated),87*,5,4,-2,5,39
CCC(C(=O)c1ccc(O)cc1)c1ccccc1 (configuration not stated),-4,-4,-2,31,14,-3
CC[C@H](CO)Nc1nc(Nc2cccc(Cl)c2)c2ncn(C(C)C)c2n1,41,-14,32,94*,61*,71*
CC(=O)NCN1CCN(CNC(C)=O)CC1,-36,4,5,1,-1,74*
Cc1ccc2cccc(OCC(=O)NCCC3=CCCCC3)c2n1,-3,-11,7,-7,-47,-32
Cc1nc(N)sc1-c1csc(Nc2ncccn2)n1,-83,6,40,-9,33,50*
COc1ccccc1NC(=O)Nc1nc(C(N)C2CCCCC2)cs1 (configuration not stated),-1,.,.,82*,4,-7
COc1ccc(C(CCN2CCCC(C)C2)c2c(OC)cc(OC)c3c(-c4ccccc4)cc(=O)oc23)cc1 (configuration not stated),13,0,42,65*,-8,-21
COc1ccc(NC(=O)N2CCCc3ccccc32)cc1,0,-13,-20,-52,-27,17
COc1ccc(-c2cc(CNC(=O)CCl)on2)cc1,-13,-24,7,-28,.,76*
CCN1CCN(c2cc(C)c3cc(NC(=S)N4CCN(c5ccc(F)cc5)CC4)ccc3n2)CC1,6,-9,85*,88*,26,-4
CCOC(=O)c1cnc(-n2nc(C)cc2C)nc1NC1CCCCC1,84,39,51,13,54*,49
CCc1ccc(OCC(=O)NC(NC(=S)Nc2ccccc2OC)C(Cl)(Cl)Cl)cc1 (configuration not stated),16,-6,-7,44,25,25
CC(C)(C)OC(=O)CC[C@@H](C(=O)NCCCCCCCCCCC(=O)N1CCN(C(=O)OC(C)(C)C)CC1)n1cc(CCCCCNC(=O)OC(C)(C)C)nn1,31,6,12,2,-14,13
c1ccc2c(c1)ccn1c(Cc3ccsc3)c(C3CCCCC3)nc21,.,.,.,.,-11,5
